High-throughput results: PubChem, National Center for Advancing Translational Sciences (NCATS)
Compounds with a hit are over-represented: about 9% of the library has one in this group of screens.
IMPase Li inh = qHTS Assay for Identifying the Cell-Membrane Permeable IMPase Inhibitors: Potentiation with Lithium; CHO-M1 cells, IP1 TR-FRET (IP-One), carbachol + lithium; Potency, µM (doses to about 59.4 µM), inactives show at the highest dose activity, negative = IMPase inhibition, hits mostly inhibitors; 210,000 compounds, 0.35% hits; AID 1457, 2008; active = well fitted curve in the direction sought with a large enough effect; inconclusive = small, poorly fitted or top-dose-only effect, or another doubt; inactive = no such curve, though single readings can be large; an effect the other way counts as inactive or inconclusive;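 also: IP1 builds up when IMPase is blocked and the TR-FRET signal falls; plate controls were basal vehicle for no effect and high inhibitor control for full effect; nearly all actives have a fitted effect of over 50% in size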
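Steps: plate 2000 CHO-M1 cells per well and culture 16–30 h; add compound and lithium; incubate 30 min, 37C; add d2-IP1 tracer and Eu cryptate anti-IP1 antibody in lysis buffer; read after 10 min at room temperature.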
HPGD inh = qHTS Assay for Inhibitors of HPGD (15-Hydroxyprostaglandin Dehydrogenase); purified HPGD, NADH fluorescence kinetic, PGE2 substrate; Potency, µM, inactives show at the highest dose activity change, negative = inhibition, actives largely listed as inhibitors; 150,000 compounds, 4.3% hits
Target sequence (P15428 whole entry, looked up): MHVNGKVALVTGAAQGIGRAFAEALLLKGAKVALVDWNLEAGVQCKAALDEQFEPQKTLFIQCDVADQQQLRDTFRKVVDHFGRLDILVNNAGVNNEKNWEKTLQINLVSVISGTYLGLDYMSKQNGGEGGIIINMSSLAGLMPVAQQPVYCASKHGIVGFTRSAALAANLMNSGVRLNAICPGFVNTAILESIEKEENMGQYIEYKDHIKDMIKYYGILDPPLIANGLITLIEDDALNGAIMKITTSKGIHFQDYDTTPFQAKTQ
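NADH formation kinetics: reaction with 30 uM PGE2 and 1 mM NAD+ (final), 20 nM enzyme, Tris-HCl pH 8 with Tween 20, after 15 min compound preincubation at room temperature. Fluorescence change, last versus first of five reads.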
ALDH1A1 inh = qHTS Assay for Inhibitors of Aldehyde Dehydrogenase 1 (ALDH1A1) | Aldehyde dehydrogenase 1A1 (Homo sapiens), P00352 | Purified ALDH1A1, NADH fluorescence, propionaldehyde substrate | Potency, µM (doses to about 75.3 µM), inactives show at the top dose activity, negative = inhibition, actives largely listed as inhibitors | 220,000 compounds, 7.3% hits | AID 1030, 2008;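 also: plate controls were no enzyme wells and a reference inhibitor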
Target sequence (P00352 whole entry, looked up): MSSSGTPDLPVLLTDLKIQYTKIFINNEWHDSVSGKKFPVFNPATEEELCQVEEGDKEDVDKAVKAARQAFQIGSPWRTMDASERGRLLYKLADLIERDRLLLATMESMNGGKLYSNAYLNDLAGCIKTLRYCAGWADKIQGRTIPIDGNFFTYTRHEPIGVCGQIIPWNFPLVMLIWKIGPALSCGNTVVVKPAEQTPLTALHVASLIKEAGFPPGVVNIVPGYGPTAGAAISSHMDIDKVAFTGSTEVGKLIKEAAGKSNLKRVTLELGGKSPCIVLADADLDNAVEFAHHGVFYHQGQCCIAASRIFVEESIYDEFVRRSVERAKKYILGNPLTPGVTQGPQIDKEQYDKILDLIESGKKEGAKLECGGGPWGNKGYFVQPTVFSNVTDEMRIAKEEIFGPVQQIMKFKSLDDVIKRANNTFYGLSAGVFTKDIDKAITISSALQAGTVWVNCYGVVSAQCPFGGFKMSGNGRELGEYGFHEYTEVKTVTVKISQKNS
Lamin A splicing = qHTS Assay for Modulators of Lamin A Splicing; AID 1487, 2009; 200,000 compounds, 0.01% hits; HeLa LMNA splicing GFP/RFP minigene ratio, 48 h; Potency, µM (titrated, usually from 46.1 µM), without a hit: at the top dose ratio change, negative = inhibition, most hits filed as inhibitors; active = well fitted inhibition curve with a large enough effect in the signal ratio, with a control signal flat, not every such curve was filed as active; inconclusive = small, poorly fitted or top-dose-only effect, or effect the other way, or a change in a side signal; the % refers to the signal ratio
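S3 HeLa stable clones carrying a lamin A-EGFP splicing minigene plus DsRed2 were seeded at 600 cells/well in Opti-MEM with 2% FBS, pin-dosed and incubated 48 h at 37°C. Acumen cytometry (488 nm) gave the GFP/RFP total-intensity ratio.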
Luc counter = Counterscreen for Luciferase (Kinase-Glo TM) Inhibition; Luciferin 4-monooxygenase (Photuris pensylvanica), Q27757; Kinase-Glo luciferase, ATP luminescence, 8 min; Potency, µM (titrated, usually from 38.3 µM), for the others: at the highest dose activity change, negative = inhibition, usual class: inhibitors; 200,000 compounds, 0.28% hits; AID 1379, 2008; active = well fitted curve in the direction sought with a large enough effect; inconclusive = small, poorly fitted or top-dose-only effect, or another doubt; inactive = no such curve, though single readings can be large; an effect the other way counts as inactive or inconclusive; also: nearly all actives have a fitted effect of over 60% in size
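Kinase-Glo luciferase light output from ATP and luciferin was measured with 10 uM ATP, within the enzyme's linear range. Buffer: 50 mM imidazole pH 7.2, 50 mM KCl, 7 mM MgCl2, 0.01% Tween 20, 0.05% BSA; luminescence read after 8 min at ambient temperature.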
An asterisk follows results filed as active; [ ] = remark or other dose. Unless noted, calls follow the shape of the dose curve; as a rule, active = well fitted inhibition curve with a large enough effect (not every such curve was filed as active); inconclusive = small, poorly fitted or top-dose-only effect, or another doubt; inactive = no such curve, though single readings can be large or run the other way. Unless noted, % is scaled to controls: 0 for no effect and ±100 for the full control effect; potency is read from the fitted curve at half-maximal effect.

Results for COc1ccc(S(=O)(=O)Nc2ccc(N3CCOCC3)cc2)cc1[N+](=O)[O-] ?
IMPase Li inh: 2%; ALDH1A1 inh: 13µM*; Luc counter: -3%

Results for Cc1ccccc1NC(=O)CSc1nnc(-c2ccoc2C)n1CCc1ccccc1 ?
IMPase Li inh: -4%[38.3 µM]; HPGD inh: -8%; ALDH1A1 inh: -12%; Lamin A splicing: -7%; Luc counter: 2%

What do the screens show for `COc1ccccc1NC(=O)/C=C\C(=O)O`?
IMPase Li inh: -3%; ALDH1A1 inh: 0%; Lamin A splicing: inconclusive; Luc counter: 5%

Results for CC(=O)Nc1ccc(N2C(=O)CC(c3ccccc3)CC2=O)cc1 ?
IMPase Li inh: 1%[38.3 µM]; HPGD inh: -13%; ALDH1A1 inh: 2%; Lamin A splicing: 6%; Luc counter: 2%

How did COc1ccc(C(NC(=O)C(C)C)c2c(O)ccc3ccccc23)cc1OC (stereo not drawn) do in these assays?
IMPase Li inh: -3%; HPGD inh: -17%; ALDH1A1 inh: -9%; Lamin A splicing: -14%; Luc counter: 0%

How did COC(=O)/C(=C1/OC(=O)C(c2ccccc2)=C1O)c1ccccc1 do in these assays?
IMPase Li inh: 4%; HPGD inh: -12%; ALDH1A1 inh: 0%; Luc counter: 0%

What do the screens show for `CCN(CC)Cc1nc2c(c(=O)[nH]1)C1(CCCCC1)Cc1ccccc1-2`?
IMPase Li inh: 4%; HPGD inh: -2%; ALDH1A1 inh: 25µM*; Lamin A splicing: -8%; Luc counter: 1%

What do the screens show for `O=C(NC1CCCC1)c1ccc(Br)o1`?
IMPase Li inh: 16%[38.3 µM]; HPGD inh: 16µM*; ALDH1A1 inh: -3%; Lamin A splicing: 0%; Luc counter: -2%

What do the screens show for `CCC(C)(C)NC(=O)Cc1ccc(C)cc1`?
IMPase Li inh: -4%[38.3 µM]; HPGD inh: 14µM*; ALDH1A1 inh: -6%; Lamin A splicing: 8%; Luc counter: -3%

What do the screens show for `CC(C)(C)c1ccc(C(=O)OCCNC(=O)c2c(Cl)nc3ccccn23)cc1`?
IMPase Li inh: 29%[38.3 µM]; HPGD inh: 11µM*; ALDH1A1 inh: inconclusive; Lamin A splicing: 8%; Luc counter: -3%

Results for CC1C2NC(=O)N(Cc3ccccc3)C1(C)Oc1ccccc12 (stereo not drawn) ?
IMPase Li inh: 0%; ALDH1A1 inh: 9%; Lamin A splicing: inconclusive; Luc counter: 1%

How did COc1ccc(NC(=O)c2cc(-c3cccc(OC)c3)on2)cc1 do in these assays?
IMPase Li inh: -7%; ALDH1A1 inh: inconclusive; Lamin A splicing: 1%[9.22 µM]; Luc counter: -1%

How did CC(O)CNC12CC3CC(CC(C3)C1)C2 (stereo not drawn) do in these assays?
IMPase Li inh: inconclusive; ALDH1A1 inh: 1%; Luc counter: -6%

Results for C[C@@](Cc1ccccc1)(NC(=O)CN)c1ccccc1 ?
IMPase Li inh: -4%; HPGD inh: -5%; ALDH1A1 inh: -6%; Luc counter: 3%

What do the screens show for `Cc1ccc(S(=O)(=O)Nc2ccc3c(c2)OCCO3)cc1C`?
IMPase Li inh: 9%; ALDH1A1 inh: inconclusive; Lamin A splicing: 20%[46 µM]; Luc counter: 2%

Results for O=C(CSc1ccc2ccccc2c1)NCCc1ccc(O)c(O)c1 ?
IMPase Li inh: 8%; ALDH1A1 inh: 25µM*; Lamin A splicing: -26%[46 µM]; Luc counter: 1%

Results for O=C(NC(=S)Nc1cccc2cccnc12)c1ccccc1 ?
IMPase Li inh: -33%[38.3 µM]; HPGD inh: -6%; ALDH1A1 inh: inconclusive; Lamin A splicing: 4%; Luc counter: -2%

Results for COCCN1Cc2c(sc(C)c2C)N(C(=O)c2ccccc2)C1 ?
IMPase Li inh: 11%[38.3 µM]; HPGD inh: -6%; ALDH1A1 inh: 12%; Lamin A splicing: -3%; Luc counter: -4%

What do the screens show for `COC(=O)N1[C@H](C)C=C[C@]1(Cc1ccccc1)C(=O)NCc1ccc(N(C)C)cc1`?
IMPase Li inh: -2%; HPGD inh: -14%; ALDH1A1 inh: 8.9µM*; Luc counter: -7%

Results for CCOC(=O)C1(CCCc2ccccc2)CCN(C(=O)c2cnc(C)cn2)CC1 ?
IMPase Li inh: 18%; ALDH1A1 inh: 4.5µM*; Luc counter: 3%

Results for NC(=S)c1ncc(C(F)(F)F)cc1Cl ?
ALDH1A1 inh: 28µM*

Results for Cc1ccc(S(=O)(=O)N2CCN(C(=O)/C=C/c3ccco3)CC2)cc1 ?
IMPase Li inh: 3%; HPGD inh: -20%; ALDH1A1 inh: 22µM*; Lamin A splicing: -12%; Luc counter: 3%

What do the screens show for `CC(C)N1CCC(N2CCN(C3CCCC3)CC2CCO)CC1` (stereo not drawn)?
IMPase Li inh: -4%; ALDH1A1 inh: 0%; Lamin A splicing: -3%[46 µM]; Luc counter: 2%

How did CCc1ccc(C(=O)CSc2n[nH]c(-c3ccncc3)n2)cc1 do in these assays?
IMPase Li inh: 27%[38.3 µM]; HPGD inh: 11µM*; ALDH1A1 inh: inconclusive; Lamin A splicing: inconclusive; Luc counter: 0%

Results for COc1ccc(/C=C/C2=CC(C)(C)NC(=S)N2)cc1OC ?
IMPase Li inh: 3%; ALDH1A1 inh: 7.9µM*; Lamin A splicing: 0%[9.22 µM]; Luc counter: -1%

What do the screens show for `Cc1cc(C(C)(C)C)c(OCCCN2CCOCC2)c(C(C)(C)C)c1`?
IMPase Li inh: 1%; HPGD inh: -8%; ALDH1A1 inh: 0%[13.5 µM]; Luc counter: -1%[7.66 µM]

What do the screens show for `Cc1cc(/C=N\NC(=O)COc2cccc3cccnc23)c(C)n1-c1ccc(Br)cc1`?
IMPase Li inh: 19%; HPGD inh: -3%; ALDH1A1 inh: inconclusive; Lamin A splicing: inconclusive; Luc counter: 1%

What do the screens show for `CC(C)N(Cc1cn(C)nc1-c1cccc(Cl)c1)Cc1nccn1C`?
IMPase Li inh: 21%; ALDH1A1 inh: 11%

How did Cc1ccc(C(=O)NCc2ccc(Cl)cc2)o1 do in these assays?
IMPase Li inh: 4%[38.3 µM]; HPGD inh: 14µM*; ALDH1A1 inh: -1%; Lamin A splicing: -6%; Luc counter: 0%

What do the screens show for `COc1ccc(NC(=S)NCCc2ccc(S(N)(=O)=O)cc2)c(OC)c1`?
IMPase Li inh: 0%; ALDH1A1 inh: 22µM*; Luc counter: -1%

Results for COc1ccc(/C=C2\Cc3ccccc3C2=O)cc1OC ?
ALDH1A1 inh: inconclusive; Lamin A splicing: 2%[46 µM]
